The source of these data is PubChem BioAssay AID624255 (Broad Institute, 2012).

Structures are written as SMILES. About 4,600 (6%) of roughly 77,000 compounds were called active. Not shown: some 1% with an inconclusive outcome.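 How the source made its calls: active means mean inhibition above about 93%, with at least 55% of replicates each passing it (limit read from the data, passing the limit was not always enough); inconclusive means only one of those two conditions holds; inactive means neither condition holds.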 This excerpt belongs to a sample that is enriched for actives.

This test can be described thus: growth inhibition of T. cruzi in host fibroblasts – cell-based, beta-gal Tulahuen parasites, NIH3T3 host, luminescence, primary screen (AID 624255). The settings on record: T. cruzi beta-gal in NIH3T3, GalScreen luminescence, 90 h; at 8.34 µM; active compounds read high.
Regarding `COc1ccccc1NC(=O)N1C[C@H](O)COC[C@H]2O[C@H](CC(=O)NCCc3ccccc3)CC[C@@H]21`, the inhibition (as a rule, the drop in the measured response relative to a control, in per cent) is -5.34% (inactive).

With `CC(C)C#Cc1ccc([C@H]2[C@H](CO)N3CCCCN(C(=O)NC(C)C)C[C@@H]23)cc1`, the inhibition was 104% (active).

Consider `COCC#Cc1ccc2c(c1)O[C@@H](CN(C)S(C)(=O)=O)[C@H](C)CN([C@H](C)CO)S2(=O)=O`, for which the inhibition was 2.15% (inactive).

Consider `C[C@H](CO)N1C[C@H](C)[C@H](CN(C)S(=O)(=O)c2cccc(F)c2)Oc2ncc(/C=C/c3ccccc3)cc2C1=O`, for which the inhibition was 107% (active).

As to `OC[C@@H]1[C@H](c2ccc(C#CC3CC3)cc2)[C@@H]2CN(CCC(F)(F)F)CCCCN12`, the inhibition is 99.5% (active).

Take `COCC(=O)Nc1ccc2c(c1)[C@@H]1C[C@H](CC(=O)NCc3ccc(Cl)cc3)O[C@H](CO)[C@@H]1O2`: the inhibition was 0.832% (inactive).

Take `CN1CCN(C(=O)C[C@@H]2C[C@@H]3c4cc(NC(=O)c5ccc6c(c5)OCO6)ccc4O[C@@H]3[C@H](CO)O2)CC1`: the inhibition was 8.43% (inactive).

Regarding `O=C(C[C@H]1CC[C@H]2[C@@H](COC[C@H](O)CN2Cc2ccncc2)O1)NCC1CC1`, the inhibition was 8.17% (inactive).

For `COc1ccccc1C#Cc1ccc([C@@H]2[C@H](CO)N3CCCCN(C(=O)C4CCCC4)C[C@@H]23)cc1`, the inhibition was 109% (active).

As to `COc1ccccc1C#Cc1cnc2c(c1)C(=O)N([C@@H](C)CO)C[C@H](C)[C@@H](CN(C)C(=O)CC1CC1)O2`, the inhibition is 92.8% (inactive).

Regarding `O=C(c1cnccn1)N1CC[C@@H]2[C@H](CO)Nc3ccc(-c4cccc(F)c4)cc3[C@@H]21`, the inhibition was 109% (active).

As for `O=C(c1cccc(F)c1)N1CCCCN2[C@@H](CO)[C@H](c3ccc(-c4cncnc4)cc3)[C@@H]2C1`, the inhibition is 83.5% (inactive).

As to `O=C(C[C@@H]1C[C@H]2c3cc(NS(=O)(=O)c4ccc(F)cc4)ccc3O[C@H]2[C@H](CO)O1)NC1CCCC1`, the inhibition was -34% (inactive).

In the case of `COc1cccc(-c2ccc3n(c2=O)C[C@@H]2[C@@H](CO)[C@H](C(=O)NCC4CC4)N(C(=O)NC(C)C)[C@H]32)c1`, the inhibition is -3.92% (inactive).

For the compound `COc1cccc(S(=O)(=O)N2C[C@@H](O)COC[C@H]3O[C@@H](CC(=O)N4CCOCC4)CC[C@@H]32)c1`, the inhibition is 22.5% (inactive).

`COCC(=O)N1CCCCN2[C@H](CO)[C@H](c3ccc(C#Cc4ccc(OC)cc4)cc3)[C@H]2C1`: the inhibition was 72.8% (inactive).

Turning to `Cc1ccc(S(=O)(=O)N[C@@H]2CC[C@H](CCNC(=O)C3CCOCC3)O[C@@H]2CO)cc1`, the inhibition was 2.56% (inactive).

As for `Cc1noc(C)c1S(=O)(=O)Nc1ccc2c(c1)C(=O)N([C@@H](C)CO)C[C@@H](C)[C@@H](CN(C)S(=O)(=O)c1ccccc1)OCCCC[C@H](C)O2`, the inhibition is -37.4% (inactive).

`C[C@H]1CN([C@@H](C)CO)C(=O)CCCn2nncc2CO[C@H]1CN(C)Cc1ccccc1`: the inhibition was -4.75% (inactive).

Regarding `C[C@@H]1CN([C@H](C)CO)S(=O)(=O)c2ccc(C3=CCCC3)cc2O[C@@H]1CN(C)C(=O)C1CCC1`, the inhibition was 52.9% (inactive).

As to `C[C@@H]1CCCCO[C@@H](CN(C)S(C)(=O)=O)[C@H](C)CN([C@@H](C)CO)C(=O)c2cc(NS(=O)(=O)c3ccc(F)cc3)ccc2O1`, the inhibition was -87.8% (inactive).

`CNC[C@@H]1Oc2cc(-c3ccccc3OC)ccc2S(=O)(=O)N([C@@H](C)CO)C[C@H]1C`: the inhibition was 42.1% (inactive).

Take `COc1cccc(-c2ccc3n(c2=O)C[C@H]2[C@H](CO)[C@@H](C(=O)N4CCCCC4)N(C)[C@@H]32)c1`: the inhibition is 13.1% (inactive).

Regarding `COc1ccc(S(=O)(=O)Nc2ccc3c(c2)C(=O)N([C@H](C)CO)C[C@@H](C)[C@@H](CN(C)CC2CCCCC2)OCCCC[C@@H](C)O3)cc1`, the inhibition is 110% (active).

`COc1ccc(S(=O)(=O)Nc2ccc3c(c2)C(=O)N([C@@H](C)CO)C[C@H](C)[C@H](CN(C)Cc2ccc(C(=O)O)cc2)O3)cc1`: the inhibition was -6.07% (inactive).

In the case of `C[C@@H]1CCCCO[C@H](CN(C)Cc2ccccc2)[C@H](C)CN([C@@H](C)CO)C(=O)c2cc(NS(=O)(=O)c3ccccc3)ccc2O1`, the inhibition is 86% (inactive).

As for `CCCN(C)C[C@H]1Oc2cc(C#CCC(C)C)ccc2S(=O)(=O)N([C@H](C)CO)C[C@H]1C`, the inhibition is 75.8% (inactive).

With `COc1ccc(S(=O)(=O)N[C@@H]2CC[C@H](CC(=O)N3CCc4ccccc4C3)O[C@H]2CO)cc1`, the inhibition was 16.5% (inactive).

Consider `C[C@@H]1CN([C@H](C)CO)C(=O)Cc2cc(NC(=O)Nc3ccc(C(F)(F)F)cc3)ccc2O[C@H]1CN(C)Cc1ccc(-c2ccccc2)cc1`, for which the inhibition was 67.4% (inactive).

Consider `CN1C(=O)c2cc(NC(=O)c3ccccc3)ccc2OC[C@@H]2O[C@H](CC(=O)NCC3CC3)CC[C@@H]21`, for which the inhibition is -30.4% (inactive).

Take `Cc1cc(C(=O)Nc2ccc3c(c2)C(=O)N(C)[C@@H]2CC[C@H](CC(=O)NC4CCCC4)O[C@@H]2CO3)no1`: the inhibition is -62.2% (inactive).

For `O=C(CC1CC1)N1[C@@H]2CN(S(=O)(=O)c3ccc(F)cc3)c3ccccc3[C@@H]2[C@@H]1CO`, the inhibition was 19.2% (inactive).

Take `C[C@H](O)C#Cc1ccc([C@@H]2[C@H](CO)N3CCCCN(CC4CC4)C[C@@H]23)cc1`: the inhibition was 8.49% (inactive).

As to `COc1ccc(S(=O)(=O)N(C)C[C@H]2OCCCC[C@H](C)Oc3ccc(NS(=O)(=O)c4c(C)noc4C)cc3C(=O)N([C@@H](C)CO)C[C@@H]2C)cc1`, the inhibition is 23.4% (inactive).

With `C[C@H](CO)N1C[C@H](C)[C@@H](CN(C)C(=O)Nc2ccnc(N3CCOCC3)c2)OCc2ccccc2-c2ccccc2C1=O`, the inhibition was 113% (active).

As for `COc1cccc(-c2ccc([C@H]3[C@H](CO)N4CCCCN(S(=O)(=O)c5cccs5)C[C@@H]34)cc2)c1`, the inhibition was 91.7% (inactive).

Consider `C[C@@H]1CN([C@H](C)CO)C(=O)Cc2cc(NC(=O)CCN3CCOCC3)ccc2O[C@H]1CN(C)CC1CC1`, for which the inhibition was 37.8% (inactive).

`C[C@@H]1CN([C@@H](C)CO)C(=O)c2cc(C#CC3CCCCC3)cnc2O[C@@H]1CN(C)Cc1cncnc1`: the inhibition was 53.7% (inactive).

On to `CN(C)C(=O)C[C@@H]1CC[C@H]2[C@@H](COC[C@H](O)CN2C(=O)c2ccncc2)O1`, for which the inhibition was 24.8% (inactive).

`CC(C)C#Cc1ccc([C@@H]2[C@H]3CN(C(=O)NC(C)C)CCCCN3[C@H]2CO)cc1`: the inhibition is 43.5% (inactive).

`Cc1cccc(-c2ccc([C@@H]3[C@@H](CO)N4CCCCN(S(=O)(=O)c5cccs5)C[C@H]34)cc2)c1`: the inhibition is 118% (active).

`CCS(=O)(=O)Nc1ccc2c(c1)C(=O)N(C)[C@H]1CC[C@H](CC(=O)Nc3ccccc3)O[C@@H]1CO2`: the inhibition was 49.6% (inactive).

Regarding `CNC(=O)C[C@@H]1CC[C@@H]2[C@@H](COc3ccc(NC(=O)Cc4cccs4)cc3C(=O)N2C)O1`, the inhibition was -40.4% (inactive).
